# Measured values reported in the supplement of paper PMC8728848.
# This is one part of a sample in which the strongest signals are shown more often than they occur.
# B1: Epa1-NP-mutant-Y228W (Candida glabrata), Q6VBJ0 (protein)
# chain: MILNPALFLNKCVCIYTTLILLLLTNGGYATSSNDISLASKDPTTFPLGCSPDITTPKKGLSMELYSYDFRKKGSYPCWDAAYLDPNYPRTGYKSHRLLAKVDGVTGNINFYYHATKGCTPQLGHLPASYNYPKPLTMTNFTMLLYGYFRPKVTGFHTFTISADDLLFVNFGAGNAFDCCRRDSSADHFGNYQAYAIWGSKTAKDELTVHLDAGVYYPIRLFYNNREWDGALSFTFKTESNENTVSDFSEYFFSLDDTEEGCPGLISYDSSCASVKTSKIIGIDYHTETPNENLVPITKTIYHLGIPCTGTTTTPLCGSGFYDPLANKCVTINTSSTSSVTKTTSHTTSKEVSFHSSISSQKTLIPKSIPSPYGPIKSQSIPTEMETSSEISSSEYAFSDVISTPSHSPYTKKHSSLNSSSYTSTVIHSLTSYSISQGIFSTSLSEQNITSKSSTDKFSTATSMSNNITQSSIIISQFSTNNENYTTTSMHTSSDKISTETLNNSISTTTSILFSNSSTILKNNTTIISSDKDTHYHPVNPTIVCSTNKTEIICASITQPSISNSNNHWSSSVLKFNSTTVRSTLPSSAGSNETSINVPFSSSTESNTSTSSTSTSNSKMVRSTLPSSAGSNETSISVPFSSSTESNTSTSSTSTSNSKMVRSTLPSSAGSNETSINVPFSSSTESNTSTSSTSTSNSKTVRSTPFSSAGIIMTSLSQRNNKSASSYASSNSKCYNTADSCRKVHSTPSYLLTSSYTSEGVDYDCSLVSTKLKINDTNCVNNKHTTKSCLKTSVTTTIPTLEIKTARKSSSNTIGLHSYPTSSPNKSISSAPIIGYISSFKTIKTASPSYQTSDLTTITTITSLNNPGSTAVENTHESNDKSRKTSSNDISSKHSVIKETKDAVESSNKSHQTNTLKCSSIIIASSSHNSYESLGGTTLTLTLSKVYSPQNNDTLPFLEISEVNPSRTVLPESSKMMQYLTSTEERNKTARNTIATNIVSISTFHFEGEGNAIRMGYTQLLLMLIGIIVMNIGT
# Columns and labels:
# Assay in all cases: glycan array binding signal (z-score within array); higher = stronger binding
# Details in all cases: glycan notation: IUPAC condensed, linker removed; mutation: Y228W
# [1] = biological target: Gal(b1-4)GlcNAc(b1-3)Gal(b1-4)GlcNAc(b1-2)[Gal(b1-4)GlcNAc(b1-3)Gal(b1-4)GlcNAc(b1-6)]Man(a1-6)[Gal(b1-4)GlcNAc(b1-3)Gal(b1-4)GlcNAc(b1-2)Man(a1-3)]Man(b1-4)GlcNAc(b1-4)[Fuc(a1-6)]GlcNAc
# Method in brief: (§1)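 Glycan array data came from 3228 arrays in the Consortium for Functional Glycomics database, and only arrays with an available protein sequence were kept. Glycan names were put into IUPAC-condensed notation, and columns mapping to the same glycan were averaged. The binding signal is a within-array Z-score, averaged across arrays of one protein sequence run at different concentrations or buffers and across linkers. A negative Z-score can be read as non-binding.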
# [2] = biological target: Gal(b1-4)GlcNAc(b1-3)Gal(b1-4)GlcNAc(b1-3)Gal(b1-4)GlcNAc(b1-2)[Gal(b1-4)GlcNAc(b1-3)Gal(b1-4)GlcNAc(b1-3)Gal(b1-4)GlcNAc(b1-6)]Man(a1-6)[Gal(b1-4)GlcNAc(b1-3)Gal(b1-4)GlcNAc(b1-3)Gal(b1-4)GlcNAc(b1-2)Man(a1-3)]Man(b1-4)GlcNAc(b1-4)[Fuc(a1-6)]GlcNAc
# Method in brief: as §1
# [3] = biological target: Gal(b1-4)GlcNAc(b1-3)Gal(b1-4)GlcNAc(b1-3)Gal(b1-4)GlcNAc(b1-3)Gal(b1-4)GlcNAc(b1-3)Gal(b1-4)GlcNAc(b1-2)Man(a1-3)[Gal(b1-4)GlcNAc(b1-3)Gal(b1-4)GlcNAc(b1-3)Gal(b1-4)GlcNAc(b1-3)Gal(b1-4)GlcNAc(b1-3)Gal(b1-4)GlcNAc(b1-2)Man(a1-6)]Man(b1-4)GlcNAc(b1-4)GlcNAc
# Method in brief: as §1
# [4] = biological target: Gal(b1-4)GlcNAc(b1-6)[Gal(b1-3)]GalNAc
# Method in brief: as §1
# [5] = biological target: Gal3S(b1-4)[Fuc(a1-3)]GlcNAc6S
# Method in brief: as §1
# [6] = biological target: Gal6S(b1-3)GlcNAc6S
# Method in brief: as §1
# [7] = biological target: Gal6S(b1-4)GlcNAc6S
# Method in brief: as §1
# [8] = biological target: GalNAc(b1-4)GlcNAc(b1-3)GalNAc(b1-4)GlcNAc
# Method in brief: as §1
# [9] = biological target: Glc(a1-4)Glc
# Method in brief: as §1
# [10] = biological target: GlcA(b1-6)Gal
# Method in brief: as §1
# [11] = biological target: GlcNAc(a1-3)Gal(b1-4)GlcNAc
# Method in brief: as §1
# [12] = biological target: GlcNAc(b1-3)Gal
# Method in brief: as §1
# [13] = biological target: GlcNAc(b1-4)Gal(b1-4)GlcNAc
# Method in brief: as §1
# [14] = biological target: Man(a1-3)[Man(a1-6)]Man
# Method in brief: as §1
# [15] = biological target: Man(a1-3)[Man(a1-6)]Man(a1-6)[Man(a1-3)]Man
# Method in brief: as §1
# [16] = biological target: Neu5Ac(a2-3)Gal(b1-3)GalNAc6S
# Method in brief: as §1
# [17] = biological target: Neu5Ac(a2-3)Gal(b1-3)GlcNAc(b1-2)Man(a1-3)[Neu5Ac(a2-3)Gal(b1-3)GlcNAc(b1-2)Man(a1-6)]Man(b1-4)GlcNAc(b1-4)GlcNAc
# Method in brief: as §1
# [18] = biological target: Neu5Ac(a2-3)Gal(b1-3)[Fuc(a1-4)]GlcNAc(b1-3)Gal(b1-4)[Fuc(a1-3)]GlcNAc
# Method in brief: as §1
# [19] = biological target: Neu5Ac(a2-3)Gal(b1-4)GlcNAc(b1-3)Gal(b1-4)[Fuc(a1-3)]GlcNAc
# Method in brief: as §1
# [20] = biological target: Neu5Ac(a2-3)Gal(b1-4)[Fuc(a1-3)]GlcNAc(b1-3)Gal
# Method in brief: as §1
# [21] = biological target: Neu5Ac(a2-3)[GalNAc(b1-4)]Gal(b1-4)GlcNAc
# Method in brief: as §1
# [22] = biological target: Neu5Ac(a2-6)Gal(b1-4)GlcNAc(b1-2)Man(a1-3)[Gal(b1-4)GlcNAc(b1-2)Man(a1-6)]Man(b1-4)GlcNAc(b1-4)GlcNAc
# Method in brief: as §1
# [23] = biological target: Neu5Ac(a2-6)Gal(b1-4)GlcNAc(b1-2)Man(a1-3)[Man(a1-6)]Man(b1-4)GlcNAc(b1-4)GlcNAc
# Method in brief: as §1
# [24] = biological target: Neu5Ac(a2-6)Gal(b1-4)GlcNAc(b1-2)Man(a1-3)[Neu5Ac(a2-6)Gal(b1-4)GlcNAc(b1-2)Man(a1-6)]Man(b1-4)GlcNAc(b1-4)[Fuc(a1-6)]GlcNAc
# Method in brief: as §1
# [25] = biological target: Neu5Ac(a2-6)Gal(b1-4)GlcNAc(b1-2)Man(a1-6)[Gal(b1-4)GlcNAc(b1-2)Man(a1-3)]Man(b1-4)GlcNAc(b1-4)GlcNAc
# Method in brief: as §1
# [26] = biological target: Neu5Ac(a2-6)GalNAc(b1-4)GlcNAc6S
# Method in brief: as §1
# [27] = biological target: Neu5Ac(a2-8)Neu5Ac
# Method in brief: as §1
# [28] = biological target: Neu5Gc(a2-3)Gal(b1-4)GlcNAc
# Method in brief: as §1
# [29] = biological target: Neu5Gc(a2-8)Neu5Gc(a2-3)Gal(b1-4)GlcNAc(b1-3)Gal(b1-4)GlcNAc
# Method in brief: as §1
binder,measurement,setting,value
B1,glycan array binding signal (z-score),[1],2.98
same,glycan array binding signal (z-score),[2],3.05
same,glycan array binding signal (z-score),[3],1.78
same,glycan array binding signal (z-score),[4],2.77
same,glycan array binding signal (z-score),[5],-0.015
same,glycan array binding signal (z-score),[6],0.205
same,glycan array binding signal (z-score),[7],3.63
same,glycan array binding signal (z-score),[8],-0.329
same,glycan array binding signal (z-score),[9],-0.29
same,glycan array binding signal (z-score),[10],0.341
same,glycan array binding signal (z-score),[11],-0.131
same,glycan array binding signal (z-score),[12],-0.421
same,glycan array binding signal (z-score),[13],-0.126
same,glycan array binding signal (z-score),[14],-0.183
same,glycan array binding signal (z-score),[15],-0.095
same,glycan array binding signal (z-score),[16],-0.312
same,glycan array binding signal (z-score),[17],-0.117
same,glycan array binding signal (z-score),[18],0.021
same,glycan array binding signal (z-score),[19],-0.295
same,glycan array binding signal (z-score),[20],-0.343
same,glycan array binding signal (z-score),[21],-0.228
same,glycan array binding signal (z-score),[22],-0.285
same,glycan array binding signal (z-score),[23],0.235
same,glycan array binding signal (z-score),[24],-0.238
same,glycan array binding signal (z-score),[25],-0.14
same,glycan array binding signal (z-score),[26],-0.172
same,glycan array binding signal (z-score),[27],-0.272
same,glycan array binding signal (z-score),[28],-0.19
same,glycan array binding signal (z-score),[29],-0.388
